The results in this text go back to the supplement of paper PMC9262897, “Low-cost anti-mycobacterial drug discovery using engineered E. coli” (Nature Communications, 2022).

Counter-ions that a name gives are not always drawn. ± gives the standard deviation of the averaged measurements.

The test system of this experiment is E. coli TESEC Alr+ wild-type control. The experiment in a line: growth (OD600 after 10 h); higher = more growth (less inhibition). As to conditions: compound 0.1 mM; raw OD600 reference: median of DMSO wells 0.49, cell-free background 0.052. The protocol: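 TESEC Mtb Alr E. coli (ΔaraC ΔtolC ΔentC Δalr ΔdadX, arabinose-inducible Mtb Alr) or the Alr+ wild-type control strain, grown in defined M9-fructose medium without D-alanine in 96-well plates with Prestwick library compounds at 0.1 mM and 1% DMSO. Low Alr induction is 0.1 µM arabinose and high induction is 10 mM arabinose.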
`C[C@H](N)[C@H](O)c1ccc(O)c(O)c1` [Levonordefrin]: the growth turned out to be 0.465 ± 0.099.
Regarding `CNC(=O)Oc1ccc2c(c1)[C@]1(C)CCN(C)[C@@H]1N2C` [Eserine hemisulfate salt], the growth was found to be 0.423 ± 0.028.
As to `C[C@]12CCC(=O)C=C1CC[C@@H]1[C@@H]2C(=O)C[C@]2(C)C(=O)CC[C@@H]12` [Adrenosterone], the growth was 0.533 ± 0.083.
In turn, `COc1ccc(CN2CCNCC2)c(OC)c1OC` [Trimetazidine dihydrochloride] gave a growth of 0.584 ± 0.012.
`CC(=O)O[C@H]1CC[C@@]2(C)C(=CC[C@@H]3[C@@H]2CC[C@]2(C)C(=O)CC[C@@H]32)C1` [Dehydroisoandosterone 3-acetate] displayed a growth of 0.253 ± 0.0042.
As to `C[N+]1([O-])[C@@H]2C[C@@H](OC(=O)[C@H](CO)c3ccccc3)C[C@H]1[C@@H]1O[C@@H]12` (stereo not given in full) [Scopolamin-N-oxide hydrobromide], the growth worked out at 0.472 ± 0.045.
The molecule `CC(O)(CS(=O)(=O)c1ccc(F)cc1)C(=O)Nc1ccc(C#N)c(C(F)(F)F)c1` (stereo not given) [Bicalutamide] displayed a growth of 0.3777 ± 0.0027.
For the molecule `C[C@]12CC[C@H]3[C@@H](CCC4=CC(=O)CC[C@@H]43)[C@@H]1CC[C@@H]2O` [Nandrolone], the growth came to 0.423 ± 0.015.
With `CN(C)C(=O)Oc1cccc([N+](C)(C)C)c1` [Neostigmine bromide], the growth was 0.563 ± 0.068.
`CN1[C@@H]2CC[C@H]1C[C@@H](OC(=O)[C@H](CO)c1ccccc1)C2` [Hyoscyamine (L)]: the growth was determined as 0.468 ± 0.045.
For `CCC(=O)O[C@H]1CC[C@H]2[C@@H]3CCC4=CC(=O)CC[C@]4(C)[C@H]3CC[C@]12C` [Testosterone propionate] the value was 0.351 ± 0.039; for `NCC(CC(=O)O)c1ccc(Cl)cc1` (racemic) [Baclofen (R,S)], 0.456 ± 0.038; for `CC(CCc1ccccc1)NC(C)C(O)c1ccc(O)cc1` (stereo not given) [Nylidrin], 0.491 ± 0.052.
Regarding `COc1ccc(C(CN(C)C)C2(O)CCCCC2)cc1` (stereo not given) [Venlafaxine], the growth was found to be 0.438 ± 0.018.
On to `CN(C)[C@@H]1C(=O)C(C(N)=O)=C(O)[C@@]2(O)C(=O)C3=C(O)c4c(O)cccc4[C@@](C)(O)[C@H]3C[C@@H]12` [Tetracycline hydrochloride], for which the growth stood at 0.0518 ± 0.0007.
`CCN[C@@H](C)Cc1cccc(C(F)(F)F)c1` [Dexfenfluramine hydrochloride] displayed a growth of 0.466 ± 0.025.
Take `C[CH2][Hg][S]c1ccccc1C(=O)[O-].[Na+]` [Thimerosal]: the growth was found to be 0.216 ± 0.1.
Consider `C#C[C@]1(O)CC[C@H]2[C@@H]3CCC4=CC(=O)CCC4=C3C=C[C@@]21CC` [Gestrinone], for which the growth was 0.287 ± 0.011.
In turn, `N[C@@H]1C[C@H]1c1ccccc1` [Tranylcypromine hydrochloride] had a growth of 0.529 ± 0.055.
In turn, `C[C@]12CC[C@H](O)C[C@H]1CC[C@@H]1[C@@H]2C[C@@H](O)[C@]2(C)[C@@H](C3=CC(=O)OC3)CC[C@]12O` [Digoxigenin] yielded a growth of 0.491 ± 0.031.
`C#C[C@]1(O)CC[C@H]2[C@@H]3CCC4=CC(=O)CC[C@]4(C)[C@H]3CC[C@@]21C` [Ethisterone] came in with a growth of 0.48 ± 0.055.
`C[C@]12CC[C@H](O)C[C@@H]1CC[C@@H]1[C@@H]2CC[C@]2(C)C(=O)CC[C@@H]12` [Epiandrosterone] showed a growth of 0.252 ± 0.013.
In turn, `CCC1(c2ccc(N)cc2)CCC(=O)NC1=O` (stereo not given) [Glutethimide, para-amino] showed a growth of 0.445 ± 0.022.
For `O=P1(NCCCl)OCCCN1CCCl` (stereo not given) [Ifosfamide], the growth turned out to be 0.517 ± 0.077.
`COc1ccc(CCN2CCC(Nc3nc4ccccc4n3Cc3ccc(F)cc3)CC2)cc1` [Astemizole]: the growth is 0.0478 ± 0.00075.
For `CCN(C)C(=O)Oc1cccc([C@H](C)N(C)C)c1` [Rivastigmine] the value was 0.504 ± 0.066.
Regarding `CNCC(O)c1ccc(O)cc1` (racemic) [(+,-)-Synephrine], the growth worked out at 0.58 ± 0.057.
On to `CC[C@@H](C(N)=O)N1CCCC1=O` [Levetiracetam], for which the growth was found to be 0.453 ± 0.03.
Consider `CC(C)(C)NCC(O)c1ccccc1Cl` (stereo not given) [Tulobuterol], for which the growth turned out to be 0.507 ± 0.082.
In turn, `CC(=O)O[C@H]1C[C@@H]2CC[C@@H]3[C@H](CC[C@@]4(C)[C@H]3C[C@H]([N+]3(C)CCCCC3)[C@@H]4OC(C)=O)[C@@]2(C)C[C@@H]1[N+]1(C)CCCCC1` [Pancuronium bromide] came in with a growth of 0.506 ± 0.021.
For `C[N+]1(C)CCOC(O)(c2ccc(-c3ccc(C4(O)C[N+](C)(C)CCO4)cc3)cc2)C1` (stereo not given) [Hemicholinium bromide], the growth came out at 0.559 ± 0.071.
`CC(C)c1c(CN(C)C(C)Cc2ccccc2)n(C)n(-c2ccccc2)c1=O` (stereo not given) [Famprofazone] had a growth of 0.443 ± 0.019.
The molecule `c1ccc2c(c1)Nc1ccccc1S2` [Phenothiazine] had a growth of 0.457 ± 0.0082.
On to `C[C@]12CCC(=O)C=C1C=C[C@@H]1[C@@H]2CC[C@@]2(C)[C@H]1CC[C@@]2(O)CCC(=O)O` [Canrenoic acid potassium salt], for which the growth came out at 0.502 ± 0.031.
`CNC(C)(C)Cc1ccccc1` [Mephentermine hemisulfate] yielded a growth of 0.48 ± 0.047.
To `C[N+]1(C)[C@@H]2CC[C@H]1C[C@@H](OC(=O)C(CO)c1ccccc1)C2` (stereo not given in full) [Methylatropine nitrate] belongs 0.707 ± 0.049.
The molecule `C#CCN(C)[C@H](C)Cc1ccccc1` [Selegiline hydrochloride] had a growth of 0.441 ± 0.043.
Molecule `NC(=O)C[S+]([O-])C(c1ccccc1)c1ccccc1` (stereo not given) [Modafinil] had a growth of 0.634 ± 0.016.
As for `c1ccc2c(c1)OCC(C1=NCCN1)O2` (stereo not given) [Idazoxan hydrochloride], the growth worked out at 0.598 ± 0.015.
Turning to `O=C(NCNC(=O)NC1C(=O)NC(=O)N1CO)NC1C(=O)NC(=O)N1CO` (stereo not given) [Imidurea], the growth came out at 0.545 ± 0.022.
